# Unmarked numbers belong to inactive results. Calls of active or inactive are those of the source.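 How the source made its calls: active means thallium flux through the channel raised or lowered by more than 3 SD from vehicle-only wells, actives on both sides; inactive means the rest.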
# System: R275C/beta4
# Test: modulators of BK channel variants, profiling panel, selectivity assay, cell-based, U2OS BacMam, thallium flux, beta subunits (AID 1259406);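 further: initial slope of Thallos dye fluorescence rise after thallium is added; log ratio against the mean of 0.3% DMSO vehicle wells on the same plate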
# Settings: at 30 µM
row,Structure (SMILES),log fold change Tl+ flux
1,CNCCC(Oc1ccc(C(F)(F)F)cc1)c1ccccc1 (stereo not drawn),0.301 (active)
2,COc1ccc(/C=C/C(=O)Nc2ccccc2C(=O)O)cc1OC,-0.0078
3,COC(=O)[C@H](c1ccccc1Cl)N1CCc2sccc2C1,-0.038
4,CC(C)NCC(O)COc1cccc2ccccc12 (stereo not drawn),0.00549
5,O=[N+]([O-])c1cccc2cn[nH]c12,0.0112
6,CS(=O)(=O)c1ccc(C2=C(c3ccccc3)C(=O)OC2)cc1,0.00682
7,Cc1occc(=O)c1O,-0.00174
8,CN(C)c1nc(N(C)C)nc(N(C)C)n1,-0.000902
9,COc1ccc(-c2cc(=O)c3c(OC)c(OC)c(OC)c(OC)c3o2)cc1OC,-0.242 (active)
10,C[N+]1(C)CCCC(OC(=O)C(O)(c2ccccc2)c2ccccc2)C1 (stereo not drawn),0.0435
11,CC1=C(/C=C/C(C)=C/C=C/C(C)=C\C(=O)O)C(C)(C)CCC1,0.00975
12,CCc1ccc(CCOc2ccc(CC3SC(=O)NC3=O)cc2)nc1 (stereo not drawn),-0.028
13,CC(C(=O)O)c1ccc(-c2ccccc2)c(F)c1 (stereo not drawn),0.0279
14,CC[C@H]1OC(=O)[C@H](C)[C@@H](O[C@H]2C[C@@](C)(OC)[C@@H](O)[C@H](C)O2)[C@H](C)[C@@H](O[C@@H]2O[C@H](C)C[C@H](N(C)C)[C@H]2O)[C@](C)(OC)C[C@@H](C)C(=O)[C@H](C)[C@@H](O)[C@]1(C)O,-0.0137
15,C[C@H]1COc2c(N3CCN(C)CC3)c(F)cc3c(=O)c(C(=O)O)cn1c23,-0.0147
16,CC(C)NCC(O)COc1ccc(CC(N)=O)cc1 (stereo not drawn),0.0424
17,Cc1cccc(C)c1NC(=O)C1CCCCN1C (stereo not drawn),-0.0225
18,CCCCC(=O)N(Cc1ccc(-c2ccccc2-c2nn[nH]n2)cc1)[C@H](C(=O)O)C(C)C,0.0104
19,Nc1ncnc2c1ncn2[C@@H]1O[C@H](CO)[C@@H](O)[C@@H]1O,0.00861

# System: R275C/Slo1WT/beta2
# Test: as above
# Settings: at 30 µM
row,Structure (SMILES),log fold change Tl+ flux
1,CNCCC(Oc1ccc(C(F)(F)F)cc1)c1ccccc1 (stereo not drawn),0.0335
2,COc1ccc(/C=C/C(=O)Nc2ccccc2C(=O)O)cc1OC,0.0419
3,COC(=O)[C@H](c1ccccc1Cl)N1CCc2sccc2C1,-0.0324
4,CC(C)NCC(O)COc1cccc2ccccc12 (stereo not drawn),-0.0153
5,O=[N+]([O-])c1cccc2cn[nH]c12,-0.00893
6,CS(=O)(=O)c1ccc(C2=C(c3ccccc3)C(=O)OC2)cc1,0.00403
7,Cc1occc(=O)c1O,0.0112
8,CN(C)c1nc(N(C)C)nc(N(C)C)n1,0.0129
9,COc1ccc(-c2cc(=O)c3c(OC)c(OC)c(OC)c(OC)c3o2)cc1OC,-0.0213
10,C[N+]1(C)CCCC(OC(=O)C(O)(c2ccccc2)c2ccccc2)C1 (stereo not drawn),0.0306
11,CC1=C(/C=C/C(C)=C/C=C/C(C)=C\C(=O)O)C(C)(C)CCC1,0.0252
12,CCc1ccc(CCOc2ccc(CC3SC(=O)NC3=O)cc2)nc1 (stereo not drawn),-0.0116
13,CC(C(=O)O)c1ccc(-c2ccccc2)c(F)c1 (stereo not drawn),0.0126
14,CC[C@H]1OC(=O)[C@H](C)[C@@H](O[C@H]2C[C@@](C)(OC)[C@@H](O)[C@H](C)O2)[C@H](C)[C@@H](O[C@@H]2O[C@H](C)C[C@H](N(C)C)[C@H]2O)[C@](C)(OC)C[C@@H](C)C(=O)[C@H](C)[C@@H](O)[C@]1(C)O,-0.00092
15,C[C@H]1COc2c(N3CCN(C)CC3)c(F)cc3c(=O)c(C(=O)O)cn1c23,0.0224
16,CC(C)NCC(O)COc1ccc(CC(N)=O)cc1 (stereo not drawn),0.0165
17,Cc1cccc(C)c1NC(=O)C1CCCCN1C (stereo not drawn),-0.0173
18,CCCCC(=O)N(Cc1ccc(-c2ccccc2-c2nn[nH]n2)cc1)[C@H](C(=O)O)C(C)C,0.0346
19,Nc1ncnc2c1ncn2[C@@H]1O[C@H](CO)[C@@H](O)[C@@H]1O,0.0175
